OTUD3 inh = human OTUD3 deubiquitinase inhibition. Q5T2D3. purified OTUD3, Ub-rhodamine fluorescence, 2 h. inhibition, % at 25 µM. 47,000 compounds, 0.7% hits. AID 1645858
Target sequence (Q5T2D3 whole entry, looked up): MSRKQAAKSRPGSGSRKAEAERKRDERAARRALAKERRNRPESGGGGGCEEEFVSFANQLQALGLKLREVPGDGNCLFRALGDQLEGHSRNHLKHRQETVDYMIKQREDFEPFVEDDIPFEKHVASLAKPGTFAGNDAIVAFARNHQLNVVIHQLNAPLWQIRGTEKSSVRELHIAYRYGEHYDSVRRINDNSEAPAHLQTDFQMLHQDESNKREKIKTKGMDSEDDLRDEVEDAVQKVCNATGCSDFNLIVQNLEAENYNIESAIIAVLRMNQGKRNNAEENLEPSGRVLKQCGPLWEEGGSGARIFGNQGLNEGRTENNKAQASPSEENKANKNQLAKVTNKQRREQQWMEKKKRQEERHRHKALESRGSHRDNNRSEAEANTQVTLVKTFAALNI
USP17 block = inhibitors of human USP17 deubiquitinase; 47,000 compounds, 6.5% hits; AID 1645855; inhibition, % at 50 µM; A8MUK1; purified USP17, Ub-rhodamine cleavage fluorescence, 3 h
USP30 block = inhibitors of human USP30 deubiquitinase; Q70CQ3; purified USP30, Ub-rhodamine cleavage fluorescence; inhibition, % at 25 µM; 47,000 compounds, 5.3% hits
USP28 block = inhibitors of human USP28 deubiquitinase; Q96RU2; AID 1645857; inhibition, % at 25 µM; purified USP28, Ub-rhodamine cleavage fluorescence, 30 min; 47,000 compounds, 3% hits
The depositor's hits bear a star. Hits are enriched below; roughly 11% of the tested compounds scored in any of these assays. No stated cut-off is given here; in the data, active means inhibition above about 30%; inactive means the rest.

`CCNC(=O)c1cc2nc(N(C)C)n(-c3ccccc3)c2s1` gave OTUD3 inh -6, USP17 block 38*, USP30 block -38 and USP28 block 22.
`COC(=O)c1cc(NC(=O)Nc2ccc(OC(F)(F)F)cc2)ccc1N1CCOCC1` gave OTUD3 inh -10, USP17 block -1, USP30 block -26 and USP28 block 32*.
`Cc1ccc(NC(=O)C2CCCN(c3cc(=O)n(C)c(=O)n3C)C2)cc1C` (stereo not drawn) gave OTUD3 inh -2, USP17 block -21, USP30 block -11 and USP28 block -14.
`COc1ccc(CCNC(=O)C2CCCN(S(=O)(=O)N3CCC(C)CC3)C2)c(OC)c1` (stereo not drawn) gave OTUD3 inh 14, USP17 block 17, USP30 block 33* and USP28 block 10.
Cc1ccc(CNC(=O)c2ccc3c(=O)nc4c(-c5ccccc5F)n[nH]n4c3c2)cc1 was read as OTUD3 inh 13, USP17 block 35*, USP30 block 6 and USP28 block 0.
For COc1ccc(C(=O)CCN2CCOCC2)cc1[N+](=O)[O-] the results were OTUD3 inh 36*, USP17 block -2, USP30 block 28 and USP28 block 2.
CNC(=O)Cn1c(-c2cscn2)nc2ccccc21 was read as OTUD3 inh 12, USP17 block 1, USP30 block 10 and USP28 block 2.
For C=C1CCC[C@]2(C)C[C@H]3OC(=O)C(CN(C)C[C@@H](O)c4cccc(O)c4)[C@H]3C[C@@H]12 (stereo partly drawn) the results were OTUD3 inh -9, USP17 block -16, USP30 block -53 and USP28 block -10.
For O=C(NC1CC1)c1ccc(OCC2CCCN(C(=O)c3cccc(F)c3)C2)cc1 (stereo not drawn) the results were OTUD3 inh 14, USP17 block -2, USP30 block 20 and USP28 block 9.
Screening CC(C)CN1CCC[C@H]1c1nc(-c2ccc(F)cn2)no1 returned OTUD3 inh -18, USP17 block -36, USP30 block -57 and USP28 block -9.
Cc1cccc2cc(CN(Cc3ccc4c(c3)OCO4)C(=O)NCc3ccccc3)c(=O)[nH]c12 was read as OTUD3 inh 13, USP17 block 20, USP30 block 36* and USP28 block 23.
For O=C(c1nnn(-c2ccc(Cl)cc2)c1-c1cccnc1)N1CCc2ccccc2C1 the results were OTUD3 inh 11, USP30 block 17 and USP28 block 8.
`COc1ccc2c(c1)[nH]c1c(N3CCSCC3)ncnc12` gave OTUD3 inh 0, USP17 block -5, USP30 block 0 and USP28 block -4.
Screening COc1ccc(NC(=O)N2CCC3(CC2)CC[C@@]2(C(=O)N(C)C)CN(C(C)=O)C[C@@H]32)cc1 returned OTUD3 inh 6, USP17 block -8, USP30 block 10 and USP28 block 1.
`CCc1cc2c(=O)n(CC(=O)N3CCc4ccccc43)cnc2s1` gave OTUD3 inh -29, USP17 block -32, USP30 block -162 and USP28 block -15.
For Cc1nc(-c2cccc(NC(=O)c3ccc(C#N)cc3)c2)no1 the results were OTUD3 inh 5 and USP17 block 17.
Screening COc1cc2c(cc1OC)-c1c(c(C(=O)N3CCCC3)nn1-c1ccccc1F)C2 returned OTUD3 inh 5, USP17 block 76*, USP30 block 99* and USP28 block 76*.
Screening O=C(NCCc1ccncc1)c1cc(-c2ccn(CC3CC3)n2)n2ccccc12 returned OTUD3 inh -78, USP17 block -70, USP30 block -322 and USP28 block -35.
Cc1ccccc1Cn1cc(SCC(=O)Nc2ccc3c(c2)OCCO3)c2ccccc21 was read as OTUD3 inh 23, USP17 block 11, USP30 block 35* and USP28 block 50*.
O=C(CSc1nnc2sc3ccccc3n12)NCc1ccc2c(c1)OCO2 was read as OTUD3 inh 6, USP17 block 32*, USP30 block 20 and USP28 block -1.
Cc1cccc(C(=O)Nc2c(C(=O)N3CCN(c4ccccc4F)CC3)[nH]c3ccccc23)c1 was read as OTUD3 inh -5, USP30 block -14 and USP28 block -11.
COc1cc2oc(=O)c(CC(=O)N[C@@H](CSCc3ccccc3)C(=O)O)c(C)c2cc1Cl was read as OTUD3 inh 2, USP17 block 1, USP30 block 16 and USP28 block -8.
For O=C(NCCCS(=O)(=O)N1CCN(c2ccc(F)cc2)CC1)c1cccc(F)c1 the results were OTUD3 inh 3, USP17 block -9, USP30 block -9 and USP28 block -2.
Cn1c(=O)c(C2CCCCC2O)nc2c(OCc3ccccc3)nc(N)nc21 (stereo not drawn) was read as OTUD3 inh 5, USP17 block 42*, USP30 block -46 and USP28 block -10.
For Cc1ccc(NC(=O)C2CCN(S(C)(=O)=O)c3cc(C)ccc3O2)cc1 (stereo not drawn) the results were OTUD3 inh -1, USP17 block -7, USP30 block -7 and USP28 block -3.
For Cc1ccc(S(=O)(=O)NC(C(=O)N=c2sc3ccccc3n2C)C(C)C)cc1 (stereo not drawn) the results were OTUD3 inh -5, USP17 block 63*, USP30 block -23 and USP28 block 15.
`CC(Oc1ccc(Cl)cc1Cl)C(=O)Nc1ccc(S(=O)(=O)N2CCc3ccccc32)cc1` (stereo not drawn) gave OTUD3 inh -45, USP17 block -39, USP30 block -283 and USP28 block -51.
Screening CN1CCCC(OC(=O)c2cc(Cl)cc(Cl)c2)C1 (stereo not drawn) returned OTUD3 inh 17, USP30 block 33* and USP28 block 23.
For COc1ccc(C(=O)CSc2ccc3nnc(CCNC(=O)c4ccc(OC)cc4)n3n2)cc1 the results were OTUD3 inh 2, USP17 block 59*, USP30 block 43* and USP28 block 14.
For CN1CCN(C(=O)c2cc(C3CNCCO3)nc3ccccc23)CC1 (stereo not drawn) the results were OTUD3 inh -15, USP17 block -28, USP30 block -65 and USP28 block -20.
`CC(=O)c1ccc(NC(=O)CCc2c(C)c3c(C)nn(-c4ccccc4)c3n(C)c2=O)cc1` gave OTUD3 inh 9, USP17 block 38*, USP30 block -8 and USP28 block -3.
`CC(=O)c1cccc(NS(=O)(=O)c2ccc(-c3cc(C)no3)s2)c1` gave OTUD3 inh 8, USP17 block 11, USP30 block 15 and USP28 block 8.
Screening O=C(c1ccc2c(c1)OCCO2)N1C[C@@H](O)[C@H](N2CCOCC2)C1 returned OTUD3 inh 13, USP17 block -2, USP30 block 18 and USP28 block 6.
O=C(Nc1ccc(F)cc1)Nc1ccc(NC(=O)c2ccccc2O)cc1 was read as OTUD3 inh 0, USP17 block 34*, USP30 block -13 and USP28 block -3.
Cc1cc(NC(=O)/C=C/c2ccccc2)c2ccccc2n1 was read as OTUD3 inh -17, USP17 block -23, USP30 block -53 and USP28 block -11.
COCCn1ccc2nc(C)c(C(=O)Nc3ccc4c(c3)OCCO4)cc2c1=O was read as OTUD3 inh 4, USP17 block 51*, USP30 block 36* and USP28 block 1.
